In PubChem BioAssay AID1578 (Sanford-Burnham Center for Chemical Genomics, 2009) one finds inhibition data, which are given here for 63 compounds.

In all, about 290,000 compounds went through this assay and about 3,000 (1%) were called active. The full list was thinned out, with actives kept by preference. A number with no mark means an inactive call. Rule as the data show it: active = inhibition mostly above about 36% (no sharp cut-off); inactive = mostly below about 34%.

In general, inhibition refers to the relative decrease from the control value, in per cent.

The assay is described as follows: NOD1 signaling inhibitors, primary screen, cell-based, luminescence, uHTS (AID 1578).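 Also: HEK-293T reporter cells stimulated with the NOD1 agonist gamma-tri-DAP.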 The following applies: NOD1-driven NF-kB luciferase reporter cells, at 4 µM, hits give high values. (In general: Reporter assays use an easily measured gene product as a stand-in for the process of interest.)
Regarding `COc1cc(SC)ccc1C(=O)Nc1ccc(Cl)cn1`, the inhibition was 16.3%.
`Cc1ccc(CSc2nn3c(=O)c(C)nnc3s2)cc1`: the inhibition was -32.1%.
Take `COCC(C)n1c(SC(C)C(=O)NC2CCCCC2C)nc2ccccc2c1=O` (stereo not drawn): the inhibition was -27.1%.
In the case of `CCOC(=O)C(CCc1nnc(N)s1)C(=O)OCC` it was -16.9%; in that of `CCC(C(=O)c1ccc2ncccc2c1)c1ccccc1` (stereo not drawn), -3.6%.
In the case of `C#CC(=O)N(c1ccc(OC)c(OC)c1)C(C(=O)NC1CCCC1)c1cccs1` (stereo not drawn) it was 79.9% (active); in that of `O=C(Nc1nc2ccccc2s1)c1ccc([N+](=O)[O-])o1`, 6.5%.
As to `Cc1cc(C(=O)COC(=O)CN(C)S(=O)(=O)c2ccc(Cl)cc2)c(C)n1CC1CCCO1` (stereo not drawn), the inhibition was -12.3%.
As for `CCOc1ccc(N/C(=N/c2nc(C)cc(C)n2)NC(C)=O)cc1`, the inhibition is -12%.
Turning to `Cc1nc2c(ccc3nc(NC(=O)Cc4ccccc4)sc32)s1`, the inhibition was -51.4%.
Take `CCOC(=O)c1nn(-c2ccccc2)c2nnc(Cc3ccccc3)c(=O)n12`: the inhibition is 45.2%.
Turning to `CC(C)Cn1c(N)c(C(=O)COC(=O)Cc2cccs2)c(=O)n(C)c1=O`, the inhibition was -8.8%.
As for `NC1=NC(=O)/C(=C/c2ccc(Br)cc2)S1`, the inhibition is 25%.
Take `Cc1nn(-c2ccccc2)c(C)c1C(=O)OCC(=O)N1CCN(S(=O)(=O)c2ccccc2)CC1`: the inhibition is -0.7%.
In the case of `COc1ccc(-c2csc(NC(=O)CCS(=O)(=O)c3ccccc3)n2)c(OC)c1` it was -13.4%; in that of `Cc1ccc(N2C(S)=C(C#N)C(=O)NC2c2ccco2)cc1` (stereo not drawn), -33.2%; in that of `CCOC(=O)c1cnc2ccc(OCC)cc2c1NCc1ccccc1OC`, 72.7% (active).
In the case of `O=C(NC1=NCCS1)C12CC3CC(CC(C3)C1)C2` it was -23.8%.
On to `Cc1cc2c3c(c1)C1(C(=O)N3C(C)(C)CC2C)C(C#N)=C(N)OC2=C1C(=O)CC(C)(C)C2` (stereo not drawn), for which the inhibition was -22.2%.
`CCOC(=O)N1CCN(C(=O)Cn2nc(C)c3sc4ccccc4c3c2=O)CC1`: the inhibition was 53.1% (active).
In the case of `O=C(O)c1ccc(N/N=C/c2ccc3c(c2)OCO3)cc1` it was 80.4% (active); in that of `CC1CCCC(NC(=O)COC(=O)Cc2cn3ccsc3n2)C1C` (stereo not drawn), 6.7%; in that of `COc1ccc(CN2CCN(C(=O)CCC(=O)Nc3nnc(C4CCCCC4)s3)CC2)cc1F`, 26.9%.
On to `Cc1ccc(C(=O)COC(=O)CCC(=O)Nc2cc(Cl)ccc2Cl)cc1[N+](=O)[O-]`, for which the inhibition is 7.9%.
The figure for `O=C(O)c1ccc(N/N=C/c2cccc(F)c2)cc1` is -22.9%; for `COc1ccc(-c2cc(-c3ccccc3)c(C#N)c(S(C)(=O)=O)n2)cc1` it is 19.6%.
The figure for `COc1ccc(/C=N/c2nc3ccccc3n2C)cc1OC` is -12.1%.
The figure for `COc1cc2ncnc(NCc3ccco3)c2cc1OC` is -1.4%; for `Cc1ccc(C(=O)c2oc3nc(C)cc(C)c3c2N)cc1` it is -6.8%; for `COc1cc(S(=O)(=O)n2nc(C)cc2C)ccc1Cl` it is -30.9%.
`COc1ccc(NC(=O)Cn2ncn3nc(-c4ccc(OC)cc4)cc3c2=O)cc1`: the inhibition is -72%.
In the case of `Cc1cc(C2=NNC(=NC3CC3)SC2)c(C)n1-c1ccccc1`, the inhibition is 98.3% (active).
`Cc1cc(C(=O)COC(=O)CN(C)S(=O)(=O)c2ccc(Cl)cc2)c(C)n1Cc1cccs1`: the inhibition is -20.9%.
With `COc1ccc(N=N/C(=C\O)C(=O)c2cccs2)cc1`, the inhibition is 41.3% (active).
The figure for `O=C1/C(=C/c2cccnc2)CC/C1=C\c1cccnc1` is 5.4%; for `CCOC(=O)C(=Cc1ccc(-n2ccnc2)cc1)C(=O)OCC` it is 45.8% (active).
In the case of `CN1CCN(c2nc(-c3cccc([N+](=O)[O-])c3)nc3ccccc23)CC1` it was -0.7%.
As to `Cc1ccc(C(C)C)c(OCC(O)CN2CC(C)OC(C)C2)c1` (stereo not drawn), the inhibition was 5.4%.
Take `O=C(NC1CCCC1)c1ccc(Cl)c(S(=O)(=O)N2CCCCC2)c1`: the inhibition was 10.6%.
Consider `CCOC(=O)c1sc(N(Cc2ccccc2)C(=O)CCl)nc1C`, for which the inhibition is 28.7% (active).
In the case of `Cc1ccc(-c2nc(C=Nc3ccc(O)cc3)c(O)o2)cc1` it was 57.6% (active).
In the case of `Fc1ccc(COc2ccc(-c3nnco3)cc2)cc1`, the inhibition was -10.4%.
As for `CC1(C)Cc2c(sc3c2c(=N)n(Cc2ccco2)c(=O)n3CC(=O)Nc2ccc(Cl)cc2)CO1`, the inhibition is 1%.
Consider `COc1cc(Cl)c(C)cc1NC(=O)c1ccc(NS(=O)(=O)c2ccc(F)c(F)c2)cc1`, for which the inhibition is 14.5%.
Take `CCc1nnc(NC(=O)c2nn(-c3ccccc3)nc2C)s1`: the inhibition was -6.6%.
The figure for `CC1CCN(CC2C(=O)O[C@@H]3C[C@@]4(C)CCC[C@H](C)C4=C[C@H]23)CC(C)(C)C1` (stereo partly drawn) is 15.4%; for `O=[N+]([O-])c1ccc(Nc2ccccc2O)c2nonc12` it is -3.2%.
In the case of `COc1ccc(-c2cc3nc(C)cc(-c4ccc(OC)cc4)n3n2)cc1` it was 66.8% (active); in that of `C=CCN(c1nc(C)c(Br)c(OC)n1)S(=O)(=O)c1ccc(C)cc1`, -14%; in that of `Nc1ncnc(N(c2ccccc2)C2CCCCC2)c1[N+](=O)[O-]`, 44.6%.
On to `Cc1cc(-c2ccc(C)c(S(=O)(=O)N3CCN(c4ccccn4)CC3)c2)on1`, for which the inhibition was -13%.
As for `Cc1ccc(NC(=O)c2nc(S(=O)(=O)Cc3ccccc3)ncc2Cl)cc1`, the inhibition was 34.5%.
With `COC(=O)N(NC(=O)C(O)(c1ccccc1)c1ccccc1)c1ccc(C)cc1`, the inhibition was -13%.
The figure for `O=C(CSc1ncnc2[nH]ncc12)Nc1nc(-c2ccc(F)c(F)c2)cs1` is 46% (active).
With `c1csc(CNc2nc3ccccc3n2CCN2CCOCC2)c1`, the inhibition is 1.1%.
In the case of `COc1ccccc1N1CCN(C(=O)CCCNC(=O)Cn2cnc3sc(C)c(C)c3c2=O)CC1` it was 17.8%; in that of `CCn1ccnc1[C@@H]1C[C@H]2CN(c3ccccc3OC)C(=O)[C@]23CCCN13`, -22.3%.
The figure for `CCCCNC(=S)N(C)/N=C/c1ccccc1F` is 12.5%; for `O=C(CCl)NC1CCCc2ccccc21` (stereo not drawn) it is 59% (active); for `CN(C)N(C)C(=O)C(O)(c1ccccc1)c1ccccc1` it is -18.6%.
On to `COCCCNC(=S)N1CCN(S(C)(=O)=O)CC1`, for which the inhibition is -18.9%.
With `O=C(NCC(=O)N(c1ccc(Cl)cc1)C(C(=O)NC1CCCC1)c1cccnc1)c1ccco1` (stereo not drawn), the inhibition is 6%.
As for `O=C(Nc1ccnn1C1CCN(C2CCCCC2)CC1)c1ccccc1`, the inhibition is -6.5%.
